# Results as given in ChEMBL document CHEMBL4513216, “Probing the Open Global Health Chemical Diversity Library for Multistage-Active Starting Points for Next-Generation Antimalarials” (ACS Infect Dis, 2020).
# Hit rate of the full screen: of about 69,000 compounds, about 8,600 (12%) showed an effect of 50% or more. The entries come from a sample that favours strong results as a whole.
# Test system: Plasmodium berghei
# Assay: Screen against P. berghei liver stage (PbLuc), transformed with Luciferase, at 10uM
# Format: functional, HepG2
# Conditions: tested at 10 uM
row,SMILES,INHIBITION
1,CCOCCC1(C(=O)N2CCCC(c3ncc[nH]3)C2)CCCC1 (stereo not given),72%
2,O=C(N1CCCO1)[C@@]12CCO[C@@H]1CCN(Cc1cccs1)C2,40.1%
3,CCO[C@H]1CN(C)C[C@@H]1NC(=O)c1cc(C)nc2c(C)cccc12,24.3%
4,c1cnnc(N2CCCC2CNc2ncnc3c2CCC3)c1 (stereo not given),-24.2%
5,CNS(=O)(=O)c1ccc(F)c(C(=O)NCc2ccnc(OC)c2)c1,31.2%
6,C[C@@H]1C[C@H]2CN(C(=O)c3ccncn3)C[C@H]2O1,-0.813%
7,CS(=O)(=O)c1cc(Cl)cnc1C1CCN(C(=O)C2CCCO2)CC1 (stereo not given),12.75%
8,CCS(=O)(=O)NCc1nc(C)cc(N2CCOCC2)n1,65.2%
9,CC(=O)N(CCc1nc(-c2cc(C(N)=O)co2)cs1)C(C)C,-49.3%
10,Cc1ccccc1CN(CCN(C)C)Cc1ccc(C(=O)O)cc1,-4.37%
11,O=C(NC1CCC1)[C@@H]1CCO[C@@H]2CCN(CCc3ccccc3)C[C@H]21,53.5%
12,CS(=O)(=O)NCC(Cc1cccc(F)c1)N1CCNC1=O (stereo not given),15.7%
13,CCCNS(=O)(=O)c1cnccc1N1CCN(C(C)C)CC1,-15.5%
14,NC(=O)C1CCN(C(=O)c2ccn(-c3cccc(F)c3)n2)C1 (stereo not given),23.5%
15,CC(C)CNC(=O)CNc1c(NCc2ccco2)c(=O)c1=O,31.3%
16,Cc1nc(Nc2cnccn2)cc(C2CCCN2)n1 (stereo not given),34.9%
17,Cn1ccc(CN2CCC3(CC2)CC(Nc2cnccn2)CO3)n1 (stereo not given),46.7%
18,O=C(CCN1CCCCO1)NCc1cn2c(n1)SCC2,78.4%
19,Cc1sc(-n2cnnn2)c(C(=O)NC(C)C)c1C,21.2%
20,COc1nn(C)cc1C(=O)N1CCC(c2ccccc2)C1 (stereo not given),11.8%
21,CC(=O)N1CCC2(CCN(C(=O)c3ccc(F)c(C(F)(F)F)c3)C2)C1 (stereo not given),17.1%
22,CCN1CCn2c(C)cnc2C12CCN(C(=O)Cc1ccccc1)CC2,30.9%
23,CCc1nc(C#N)c(N2CCC(c3nc(-c4ccccc4)no3)CC2)o1,34.6%
24,Cc1nc(CCN2CCC(Oc3ccccc3F)CC2)cs1,42.5%
25,CCN(CC)S(=O)(=O)N(C)Cc1ccncc1,69.7%
26,CCCNC(=O)C1CCN(CC(O)c2ccccc2C(F)(F)F)CC1 (stereo not given),-4.12%
27,Cc1ccc(N2CCCN(C(=O)c3cccc4c3ccn4C)CC2)nn1,38.5%

row,SMILES,INHIBITION
1,CCOCCNC(=O)c1cccc(Cn2nc(C)cc2C)c1,-89.3%
2,N#Cc1c(Cl)nsc1NCc1cccnc1OC1CCCC1,85.9%
3,Cc1cc(N2CCCC2c2cncc(N(C)C)n2)ncn1 (stereo not given),14.7%
4,Cn1cnc2c1CCN(Cc1noc(-c3ccccc3)n1)C2,43.7%
5,c1cc(NCc2ccncc2)nc(C2CCCN2)c1 (stereo not given),14%
6,COCc1ccc(C(=O)N2CC[C@@](O)(COC)C(C)(C)C2)o1,-26.2%
7,O=C(CCn1cnc2cc(F)c(F)cc21)N1CCN2CCCCC2C1 (stereo not given),23.4%
8,COc1cc(C(=O)N(CCC#N)Cc2ccccn2)cc(OC)c1C,7.9%
9,CNC(=O)[C@H]1CC[C@@H]2[C@@H](CCN2CCOCc2ccccc2)O1,45.7%
10,COCCCNC(=O)CCn1ncc2c(Cl)cccc21,20.9%
11,O=C(NCCO)Nc1cccc(Cl)c1SC(F)F,13%
12,CCN1CCC(CC(=O)N(C)CC(=O)c2ccc(O)cc2)CC1,55%
13,Cc1ccc(CC2CCCN2CC(=O)NCc2ccccn2)cc1 (stereo not given),28.4%
14,CN(C)C(=O)CN1C[C@H]2CC[C@@H](C1)N(Cc1cc(F)ccc1F)C2,0.139%
15,Cc1ccc(CS(=O)(=O)NCc2ccco2)cc1,52.1%
16,COCCC1COC2(CCN(C(C)=O)CC2)C1 (stereo not given),20.1%
17,CC(C)c1ccc(OCn2ccc(C(=O)N3CCCC3)n2)cc1,83.4%
18,N#Cc1ccccc1CN(CC(N)=O)C1CCCC1,20.9%
19,COc1cccc(C(=O)NCc2ccccc2S(=O)(=O)N(C)C)c1,45.2%
20,O=C(c1cccs1)N1CCCC2(COCCN(c3cccnc3)C2)C1 (stereo not given),67.2%
21,CC(C)c1ccc(/C=C/CC(=O)NC2CCN(C(N)=O)C2)cc1 (stereo not given),36.5%
22,CN(CC(C)(CO)CO)C(=O)Nc1cc(F)cc(Cl)c1,-35.9%
23,COc1cc2c(nn1)CCN(Cc1noc(CC(C)C)n1)C2,17.4%
24,CCc1nccn1-c1cncc(C2CCCN2Cc2ccccc2)n1 (stereo not given),45.6%
25,COCc1ccccc1CNC(=O)CN1CCC2(CCOC2)C1 (stereo not given),68.4%
26,CS(=O)(=O)Cc1nc(CN2CCC(C(F)(F)F)CC2)cs1,52.2%
27,Cc1nc(C)c(C)c(NCCSc2ccccn2)n1,60.2%

row,SMILES,INHIBITION
1,c1cc(CN2CCCn3cnc(COCC4CC4)c3C2)co1,35.7%
2,CS(=O)(=O)N1C[C@H]2CC[C@@H](C1)N(Cc1cscn1)C2=O,13.5%
3,COc1ccccc1C(=O)Nc1cc(CC(C)C)nn1C,12.7%
4,CCN(CC)Cc1nc2c(o1)CN(S(=O)(=O)c1cccs1)C2,57.5%
5,Cc1ccc(N2CCCC3(CCCC(=O)N3)C2)nn1 (stereo not given),3.88%
6,CCC(NC(=O)c1cc(CC(C)C)nn1C)c1cc(C)ccn1 (stereo not given),-1.15%
7,Cn1ccnc1CN1CCCC(CCc2ccc(F)c(F)c2)C1 (stereo not given),37.7%
8,O=C(NC1CC1)[C@@H]1CCO[C@@H]2CCN(C3CCCC3)C[C@H]21,3.25%
9,CCc1noc(CN2CCN(C(=O)Cc3ccc(F)cc3)CC2)n1,52.4%
10,CCC(C(=O)NC1(C(N)=O)CCCC1)n1cccn1 (stereo not given),55.9%
11,Cc1cc(Cl)ccc1C(=O)N1C[C@H](C2CC2)[C@@H](N)C1,32.2%
12,c1ccc(CN2CCc3nnc(COc4ccccn4)n3CC2)nc1,21.5%
13,Cc1cc(C(=O)N2CCCN(Cc3nccn3C)CC2)no1,22.3%
14,CCN(CCOC)C(=O)c1cc(COc2ccc3c(c2)CCCC3)on1,25.1%
15,CC(O)c1cccc(N2CCC3(CCC(=O)N(C4CCCC4)C3)CC2)n1 (stereo not given),-9.31%
16,Cc1cccc(CNC(=O)NCC2CCN(Cc3ncc[nH]3)C2)c1 (stereo not given),4.68%
17,Cc1nc(N2CCCC2)ncc1-c1cc(O)nc(N2CCCC2)n1,-11.1%
18,COc1ccccc1-n1nc(-c2ccco2)n(CC(=O)NC(C)C)c1=O,45.6%
19,NC(=O)CNC1(c2ccc(Br)cc2)CCOCC1,19.4%
20,O=C(NCCN1CCCC1)Nc1cc(C(=O)N2CCOCC2)ccc1Cl,67.5%
21,Cc1ccc(CN2CC(C(=O)NCC3CC3)C3(CCOCC3)C2)s1 (stereo not given),-18.5%
22,O=C(c1ccccc1Cl)N1CCN(CCc2ccccn2)CC1,30%
23,O=C(NCCc1ccncc1)c1cccc(S(=O)(=O)N[C@@H]2CCNC2)c1,-16.1%
24,CCCNC(=O)Nc1cccc2c1CCN(S(C)(=O)=O)C2,-9.48%
25,c1csc(CN2CC[C@H]3O[C@@H](COCC4CC4)CC[C@H]32)c1,73%
26,CCC(c1ccccc1)N1CCN(C(=O)c2cc(C(N)=O)c[nH]2)CC1 (stereo not given),-23.1%
27,Cc1ccc2c(n1)N(CCn1cccn1)CCN(C(=O)CC1CC1)C2,-1.64%

row,SMILES,INHIBITION
1,COc1ccc(S(=O)(=O)NCCCc2ccc(N(C)C)cc2)cc1Cl,41.9%
2,COCCN1CCC(c2nc3ccc(N4CCCC4)cn3n2)CC1,52%
3,CC(C(=O)NCc1ccc2c(c1)OCCO2)n1cncn1 (stereo not given),46.6%
4,Cn1ncc(CN2CCc3onc(-c4cccc(F)c4)c3C2)c1C1CC1,41.5%
5,CCN(CC(=O)Nc1cc(Cl)ccc1C)C(=O)c1ccc(=O)[nH]n1,23.2%
6,COC[C@]1(O)CCN(c2cc(N3CCOCC3)ncn2)CC1(C)C,32.3%
7,CCN1C(=O)C(C)(C)c2cc(NC(=O)c3ccn(CC)n3)ccc21,-42.9%
8,CN(C)S(=O)(=O)N1CCC2(COCc3cnc(-c4ccccc4)nc32)C1 (stereo not given),29.7%
9,Cn1ncc2c1C(COCC1CC1)CN(Cc1ccncc1)C2 (stereo not given),22.2%
10,O=C(NCCNc1ccc(C(F)(F)F)cn1)c1ccc(Cl)cc1F,29.4%
11,Cc1ccc(CC(=O)NC(C)C(=O)N2CCS(=O)(=O)CC2)s1 (stereo not given),76.2%
12,CCN(CC)C(=O)CN(C)CCn1nc2ccccn2c1=O,-79.8%
13,O=C(c1ccc(Cl)cc1)N1CCC2(C1)C(=O)Nc1ccccc12 (stereo not given),-18.8%
14,O=C(c1nc2c(o1)CN(CC1CCC1)C2)N1CCCC1,-15.6%
15,Cc1ccc2oc(C(=O)N3CCCC(n4nc(C)nc4C)C3)cc2n1 (stereo not given),-2.95%
16,Cc1n[nH]c(SCC(=O)NC(c2ccccn2)C(C)C)n1 (stereo not given),58.7%
17,CCC(C)c1ccc(NC(=O)C2CCN(C(=O)N(C)C)CC2)cc1 (stereo not given),76.9%
18,CC1CN(C(=O)Nc2cccc(CN3CCOC3=O)c2)CCO1 (stereo not given),-43.9%
19,COc1cccc(N2CCN(C(=O)c3noc4c3CCCCC4)CC2)c1,10.1%
20,O=C(C1CCOC1)N1CCN(Cc2ccc3c(c2)CCO3)CC1 (stereo not given),41.5%
21,CC(NC(=O)CSCC(N)=O)c1ccccc1Oc1ccccc1 (stereo not given),71.4%
22,CNC(=O)c1csc(-c2cccnc2)n1,-17.2%
23,CCn1nc(C)c(NC(=O)CCn2ncc3cc(C)ccc32)c1C,50.7%
24,O=C(NCc1nc(C2CC2)no1)N1CCOC(c2ccccc2F)C1 (stereo not given),35%
